Measurements published in PubChem BioAssay.
Potency and affinity values are given separately. Results filed as inconclusive are left out. The source made the active and inactive calls. Unless noted, how the calls were made is not given here.

Assays:
[1] = RMG-1 ovarian cancer cell viability loss – cherry-pick, dose response (AID 687029;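 active means signal drop whose fitted half-maximal concentration is at most twice the top valid dose, in every test run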;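 further: cells exposed to compound for 96 hours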)
[2] = IOSE-T80 viability loss, PAX8-independent line – cell-based, cherry-pick, selectivity assay for PAX8 inhibitor project, dose response (AID 687032;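 active means fitted half-maximal concentration for viability loss no higher than twice the top valid dose, in every repeat run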;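 further: cells exposed to compound for 96 h before reading; 0% = neutral control wells and -100% = 2 µM mitoxantrone kill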)
[3] = CMV-driven luciferase expression suppression in HEK293 – cell-based, luminescence, dry powder, counter-screen for Pax8 inhibitor project, dose response (AID 743020;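 active means signal-lowering compounds whose fitted half-maximal concentration is at or below twice the top tested dose in every run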;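 further: HEK293 cells stably expressing the CMV luciferase reporter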)
[4] = general cell-killing toxicity readout – plate reader, dry powder samples, cytotoxicity control for PAX8 inhibitor project, dose response (AID 743021)
[5] = IGROV1 cell killing – plate reader, dry powder samples, PAX8 inhibitor project, dose response (AID 743043);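 further: more negative means fewer viable cells or more cytotoxicity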
[6] = OVCAR-3 cell viability loss – plate reader, dry powder samples, PAX8 inhibitor project, dose response (AID 743044); conditions: max activity: at 35 µM, hits give low values unless noted
[7] = toxicity toward immortalized ovarian surface epithelium – cell-based, plate reader, dry powder samples, cytotoxicity control for PAX8 inhibitor project, dose response (AID 743045);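 further: 0% = neutral control median and -100% = positive control median; more negative values mean more cell killing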
[8] = A2780 cell killing – plate reader, dry powder samples, cytotoxicity control, dose response (AID 743046);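 further: 0% = neutral control wells and -100% = cytotoxic reference compound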

Measured: max activity

C[C@H](CO)N1C[C@H](C)[C@H](CN(C)Cc2ccc(C(F)(F)F)cc2)OCCCC[C@H](C)Oc2ccc(NC(=O)c3ccccc3)cc2C1=O
inactive: [1] | [2] | [3] | [4] | [5] | [6] -59.7% | [7] | [8]

C[C@@H]1CN([C@H](C)CO)C(=O)c2cc(NC(=O)CCCCCC(=O)Nc3ccccc3N)ccc2O[C@@H](C)CCCCO[C@H]1CN(C)Cc1ccc(Cl)c(Cl)c1
inactive: [1] | [2] | [3] | [4] | [5] | [6] -28.2% | [7] | [8]

COc1cccc(S(=O)(=O)Nc2ccc3c(c2)[C@H]2C[C@H](CC(=O)NCc4ccccc4F)O[C@H](CO)[C@H]2O3)c1
inactive: [1] | [2] | [3] | [4] | [5] | [6] 44.6% [at 0.5 µM, hits give low values] | [7] | [8]

C[C@@H]1CN([C@@H](C)CO)C(=O)Cc2cc(NC(=O)Nc3ccc(C(F)(F)F)cc3)ccc2O[C@H]1CN(C)C(=O)Nc1ccc(C(F)(F)F)cc1
inactive: [1] | [2] | [3] | [4] | [5] | [6] -32.2% | [7] | [8]

C[C@H](CO)N1C[C@H](C)[C@H](CN(C)C(=O)c2ccccc2)OCCCC[C@H](C)Oc2ccc(NC(=O)Nc3ccc(C(F)(F)F)cc3)cc2C1=O
inactive: [1] | [2] | [3] | [4] | [5] | [6] 16.6% [at 0.5 µM, hits give low values] | [7] | [8]

Cc1ccc(S(=O)(=O)Nc2ccc3c(c2)C(=O)N([C@@H](C)CO)C[C@H](C)[C@@H](CN(C)Cc2ccc(Cl)c(Cl)c2)OCCCC[C@@H](C)O3)cc1
inactive: [1] | [2] | [3] | [4] | [5] | [6] -5.1% [at 16 µM, hits give low values] | [7] | [8]

COCCNC(=O)C[C@@H]1C[C@H]2c3cc(NC(=O)Nc4ccc(C(F)(F)F)cc4)ccc3O[C@H]2[C@H](CO)O1
inactive: [1] | [2] | [3] | [4] | [5] | [6] -18.8% | [7] | [8]

Cc1ccc(S(=O)(=O)Nc2ccc3c(c2)C(=O)N([C@H](C)CO)C[C@@H](C)[C@H](CN(C)S(=O)(=O)c2ccc(Cl)cc2)OCCCC[C@H](C)O3)cc1
inactive: [1] | [2] | [3] | [4] | [5] | [6] -15.5% | [7] | [8]

C[C@@H]1CCCCO[C@@H](CN(C)Cc2ccc(Cl)c(Cl)c2)[C@H](C)CN([C@@H](C)CO)C(=O)c2cc(NS(=O)(=O)c3ccc(Cl)cc3)ccc2O1
inactive: [1] | [2] | [3] | [4] | [5] | [6] 10.4% [at 0.5 µM, hits give low values] | [7] | [8]

C[C@@H]1CCCCO[C@@H](CN(C)S(=O)(=O)c2cccs2)[C@H](C)CN([C@H](C)CO)C(=O)c2cc(NC(=O)Nc3ccc(C(F)(F)F)cc3)ccc2O1
inactive: [1] | [2] | [3] | [4] | [5] | [6] 9.36% [at 2.1 µM, hits give low values] | [7] | [8]

C[C@H]1CN([C@@H](C)CO)S(=O)(=O)c2ccc(-c3ccc(C#N)cc3)cc2O[C@@H]1CN(C)Cc1cccc(F)c1
inactive: [1] | [2] | [3] | [4] | [5] | [6] -11.6% [at 16 µM, hits give low values] | [7] | [8]

O=C(C[C@@H]1CC[C@H]2[C@@H](COC[C@@H](O)CN2Cc2cccc(C(F)(F)F)c2)O1)NCc1ccc(F)cc1
inactive: [1] | [2] | [3] | [4] | [5] | [6] 13.4% [at 2.1 µM, hits give low values] | [7] | [8]

COc1cccc(S(=O)(=O)N(C)C[C@@H]2Oc3cc(C4=CCCCC4)ccc3S(=O)(=O)N([C@@H](C)CO)C[C@H]2C)c1
inactive: [1] | [2] | [3] | [4] | [5] | [6] -34.5% [at 0.5 µM, hits give low values] | [7] | [8]

C[C@H](CO)N1C[C@H](C)[C@H](CN(C)Cc2ccc(C(F)(F)F)cc2)Oc2ccc(NS(=O)(=O)c3ccc(F)cc3)cc2CC1=O
inactive: [1] | [2] | [3] | [4] | [5] | [6] 12.3% [at 16 µM, hits give low values] | [7] | [8]

CC(C)CC#Cc1ccc2c(c1)O[C@@H](CN(C)S(=O)(=O)c1ccc(F)cc1)[C@H](C)CN([C@@H](C)CO)S2(=O)=O
inactive: [1] | [2] | [3] | [4] | [5] | [6] 21.6% [at 4.2 µM, hits give low values] | [7] | [8]

O=C(C[C@H]1C[C@@H]2c3cc(NS(=O)(=O)c4ccc(F)cc4)ccc3O[C@@H]2[C@@H](CO)O1)NCc1ccc(-c2ccccc2)cc1
inactive: [1] | [2] | [3] | [4] | [5] | [6] -28.3% | [7] | [8]

C[C@H]1CCCCO[C@H](CN(C)Cc2ccc(Cl)c(Cl)c2)[C@@H](C)CN([C@@H](C)CO)C(=O)c2cc(NC(=O)Nc3ccccc3)ccc2O1
inactive: [1] | [2] | [3] | [4] | [5] | [6] -18.6% | [7] | [8]

Cc1ccc(S(=O)(=O)N(C)C[C@@H]2OCCCC[C@@H](C)Oc3ccc(NS(=O)(=O)c4ccc(Cl)cc4)cc3C(=O)N([C@H](C)CO)C[C@H]2C)cc1
inactive: [1] | [2] | [3] | [4] | [5] | [6] -13.3% [at 4.2 µM, hits give low values] | [7] | [8]

C[C@@H]1CCCCO[C@@H](CN(C)Cc2ccccc2)[C@H](C)CN([C@H](C)CO)C(=O)c2cc(NC(=O)Nc3ccc(C(F)(F)F)cc3)ccc2O1
inactive: [1] | [2] | [3] | [4] | [5] | [6] -20.2% [at 16 µM, hits give low values] | [7] | [8]

C[C@@H]1CN([C@H](C)CO)C(=O)c2cc(NS(=O)(=O)c3ccccc3)ccc2O[C@@H](C)CCCCO[C@H]1CN(C)Cc1ccc(Cl)c(Cl)c1
inactive: [1] | [2] | [3] | [4] | [5] | [6] 22% [at 0.5 µM, hits give low values] | [7] | [8]

Cc1cccc(-c2ccc([C@H]3[C@@H](CO)N4CCCCN(S(=O)(=O)c5cccc(C)c5)C[C@@H]34)cc2)c1
inactive: [1] | [2] | [3] | [4] | [5] | [6] -13.6% | [7] | [8]

COc1ccc(CN(C)C[C@@H]2OCCCC[C@H](C)Oc3ccc(NC(=O)Nc4cccc5ccccc45)cc3C(=O)N([C@H](C)CO)C[C@H]2C)cc1
inactive: [1] | [2] | [3] | [4] | [5] | [6] -16.9% | [7] | [8]

C[C@@H]1CCCCO[C@@H](CN(C)Cc2ccc(Cl)c(Cl)c2)[C@H](C)CN([C@@H](C)CO)C(=O)c2cc(NS(=O)(=O)c3ccccc3)ccc2O1
inactive: [1] | [2] | [3] | [4] | [5] | [6] -34.1% [at 0.26 µM, hits give low values] | [7] | [8]

COc1cccc(S(=O)(=O)N(C)C[C@@H]2OCc3ccccc3-c3c(n(C)c4ccccc34)C(=O)N([C@@H](C)CO)C[C@@H]2C)c1
inactive: [1] | [2] | [3] | [4] | [5] | [6] 23.2% [at 2.1 µM, hits give low values] | [7] | [8]

C[C@H]1CCCCO[C@H](CN(C)C(=O)Nc2ccc(F)cc2)[C@@H](C)CN([C@@H](C)CO)C(=O)c2cc(NC(=O)Nc3ccc(C(F)(F)F)cc3)ccc2O1
inactive: [1] | [2] | [3] | [4] | [5] | [6] 8.44% [at 16 µM, hits give low values] | [7] | [8]

C[C@@H]1CN([C@@H](C)CO)C(=O)c2cc(NC(=O)Nc3ccc(C(F)(F)F)cc3)ccc2O[C@@H](C)CCCCO[C@@H]1CN(C)Cc1ccccc1
inactive: [1] | [2] | [3] | [4] | [5] | [6] -20.5% [at 16 µM, hits give low values] | [7] | [8]

C[C@@H]1CCCCO[C@H](CN(C)Cc2ccc(C(F)(F)F)cc2)[C@@H](C)CN([C@@H](C)CO)C(=O)c2cc(NS(=O)(=O)c3ccccc3)ccc2O1
inactive: [1] | [2] | [3] | [4] | [5] | [6] -9.99% | [7] | [8]

COc1ccccc1C#Cc1ccc2c(c1)O[C@H](CN(C)Cc1cccnc1)[C@H](C)CN([C@H](C)CO)S2(=O)=O
inactive: [1] | [2] | [3] | [4] | [5] | [6] -36.9% | [7] | [8]

C[C@H](CO)N1C[C@H](C)[C@H](CN(C)S(=O)(=O)c2ccc(F)cc2)OCCCC[C@H](C)Oc2ccc(NC(=O)Nc3ccc(F)cc3)cc2C1=O
inactive: [1] | [2] | [3] | [4] | [5] | [6] -19% [at 16 µM, hits give low values] | [7] | [8]

C[C@@H]1CN([C@H](C)CO)C(=O)c2cc(NS(=O)(=O)c3cccs3)ccc2O[C@@H](C)CCCCO[C@H]1CN(C)Cc1ccc(C(F)(F)F)cc1
inactive: [1] | [2] | [3] | [4] | [5] | [6] -10.6% [at 16 µM, hits give low values] | [7] | [8]
